# Source: PubChem BioAssay (Tox21)
# “And” between values parts separate entries of the source, which are not always exact repeats. Equal entries are not always repeated. Records with an inconclusive call do not appear. Entries that show only a call come without a potency. Where a structure was tested more than once in an assay, its records may differ in their call. The source made the active and inactive calls. Unless noted, calls follow the shape of the dose curve; as a rule, active = well fitted curve in the direction sought with a large enough effect in the repeat runs; inconclusive = weak or mixed curves; inactive = no such curve, though single readings can be large; an effect the other way counts as inactive or inconclusive.
# Columns and labels:
# [1] = qHTS assay to identify small molecule agonists of the peroxisome proliferator-activated receptor delta (PPARd) signaling pathway - cell viability counter screen (AID 743211); also: nearly all actives have a fitted effect of over 55% in size; also: potency is read from the fitted curve at half-maximal effect
# Procedure, shortened: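 Tox21 library compounds, delivered in DMSO, were incubated 17 h with PPARd-bla HEK293H cells; cytotoxicity was taken from CellTiter-Glo luminescence read 30 min after reagent addition.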
# [2] = qHTS assay to identify small molecule antagonists of the peroxisome proliferator-activated receptor delta (PPARd) signaling pathway - cell viability counter screen (AID 743213); also: nearly all actives have a fitted effect of over 50% in size; also: potency is read from the fitted curve at half-maximal effect
# Procedure, shortened: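 HEK293H cells with the PPARd UAS-bla reporter, co-treated 17 h at 37 C with compounds and L165041 (300 nM final), were lysed with CellTiter-Glo. Luminescence indicated viable cell content.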
# [3] = qHTS assay to identify small molecule agonists of the farnesoid-X-receptor (FXR) signaling pathway - cell viability counter screen (AID 743218); also: nearly all actives have a fitted effect of over 45% in size; also: potency is read from the fitted curve at half-maximal effect
# Procedure, shortened: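 Readout: CellTiter-Glo luminescence, 30 min RT, multiplexed after the FXR-bla FRET reading. HEK 293T FXR-UAS-bla cells received compound 5 h post-plating and were incubated 16 h at 37 C.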
# [4] = qHTS assay to identify small molecule antagonists of the farnesoid-X-receptor (FXR) signaling pathway - cell viability counter screen (AID 743221; active = well fitted cell-killing curve with a large enough effect in the repeat runs, not every such curve was filed as active; also: nearly all actives have a fitted effect of over 50% in size; also: potency is read from the fitted curve at half-maximal effect)
# Procedure, shortened: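 Cytotoxicity is taken from ATP luminescence (CellTiter-Glo, 30 min, room temperature) in FXR-bla HEK 293T cells previously incubated 16 h at 37 C with compound and chenodeoxycholic acid at 50 uM final.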
# [5] = molecular target: Vitamin D3 receptor (Homo sapiens) (UniProt P11473); experiment: qHTS assay to identify small molecule agonists of the vitamin D receptor (VDR) signaling pathway (AID 743222; calls by dose curve)
# Sequence of Vitamin D3 receptor (Homo sapiens) (P11473 whole entry, looked up): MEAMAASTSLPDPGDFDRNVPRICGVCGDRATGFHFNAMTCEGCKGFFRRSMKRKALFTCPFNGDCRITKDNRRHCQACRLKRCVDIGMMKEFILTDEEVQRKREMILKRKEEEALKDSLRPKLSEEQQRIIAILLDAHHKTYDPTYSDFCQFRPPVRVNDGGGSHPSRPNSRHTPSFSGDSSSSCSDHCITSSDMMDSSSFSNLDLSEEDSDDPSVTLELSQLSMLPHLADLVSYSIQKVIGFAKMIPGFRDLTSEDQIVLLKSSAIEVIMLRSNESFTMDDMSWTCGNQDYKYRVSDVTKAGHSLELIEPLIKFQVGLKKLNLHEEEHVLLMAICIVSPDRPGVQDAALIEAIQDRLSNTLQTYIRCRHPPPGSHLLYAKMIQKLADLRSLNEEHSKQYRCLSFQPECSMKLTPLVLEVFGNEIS
# Procedure, shortened: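 Following 4 h attachment at 37C, VDR-bla cells (2,000 per well) received DMSO-dissolved compounds or controls. After 16 h incubation, LiveBLAzer B/G FRET substrate was added and fluorescence read 2 h later at room temperature.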
# [6] = qHTS assay to identify small molecule agonists of the vitamin D receptor (VDR) signaling pathway - cell viability counter screen (AID 743224); also: nearly all actives have a fitted effect of over 50% in size; also: potency is read from the fitted curve at half-maximal effect
# Procedure, shortened: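 In parallel with the bla FRET readout, cytotoxicity toward VDR-bla cells after 16 h compound exposure was assessed by CellTiter-Glo, with luminescence recorded after a 30 min room-temperature incubation.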
# [7] = qHTS assay to identify small molecule agonists of the NFkB signaling pathway - cell viability counter screen (AID 1159515; calls by dose curve; also: nearly all actives have a fitted effect of over 55% in size; also: potency is read from the fitted curve at half-maximal effect)
# Procedure, shortened: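 Plate 2,000 NFkB-bla ME-180 cells/well; incubate overnight. Add compounds, 5 hr at 37 C. Add FRET substrate, 1.5 hr RT. Add CellTiter-Glo, 30 min RT; read luminescence.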
# [8] = qHTS assay to identify small molecule agonists of the endoplasmic reticulum stress response signaling pathway (AID 1159516; active = well fitted activation curve with a large enough effect in the signal ratio in the repeat runs, not every such curve was filed as active; the % refers to the signal ratio)
# Procedure, shortened: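 Beta-lactamase expression from the ER stress response element in HeLa reporter cells is quantified with the LiveBLAzer B/G FRET substrate, read at 405 nm excitation after 2 hr at room temperature, following 5 hr compound treatment at 37 C.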
# [9] = qHTS assay to identify small molecule antagonists of the retinoid-related orphan receptor gamma (ROR-gamma) signaling pathway - cell viability counter screen (AID 1159520); also: nearly all actives have a fitted effect of over 50% in size; also: potency is read from the fitted curve at half-maximal effect
# Procedure, shortened: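 Tet-on ROR gamma CHO cells were given compounds for 2 hr, then doxycycline hyclate at 1 uM final, and incubated 16 hr at 37 C. Viability was measured as ATP content by CellTiter-Glo luminescence.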
# [10] = molecular target: Nuclear receptor ROR-gamma (Homo sapiens) (UniProt P51449); experiment: qHTS assay to identify small molecule antagonists of the retinoid-related orphan receptor gamma (ROR-gamma) signaling pathway (AID 1159521; also: nearly all actives have a fitted effect of over 50% in size; also: potency is read from the fitted curve at half-maximal effect)
# Procedure, shortened: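 Inducible-expression reporter assay: doxycycline (1 uM final) switched on RORγ in CHO cells bearing a ROR response element-luciferase construct, with test compounds present from 2 h beforehand. Decreased luminescence after 16 h defined antagonist activity.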
# [11] = qHTS assay to identify small molecule agonists of the AP-1 signaling pathway - cell viability counter screen (AID 1159525; calls by dose curve; also: nearly all actives have a fitted effect of over 55% in size; also: potency is read from the fitted curve at half-maximal effect)
# Procedure, shortened: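 Same-well cytotoxicity counter screen of the Tox21 10K library in ME-180 cells. The readout is ATP-dependent luminescence after 5 h compound treatment. Data are normalised to DMSO and tetra n-octyl ammonium bromide controls.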
# [12] = qHTS assay to identify small molecule agonists of the AP-1 signaling pathway (AID 1159526; calls by dose curve)
# [13] = molecular target: Retinoic acid receptor RXR-alpha (Homo sapiens) (UniProt P19793); experiment: qHTS assay to identify small molecule agonists of the RXR signaling pathway (AID 1159527; calls by dose curve; also: nearly all actives have a fitted effect of over 35% in size)
# Sequence of Retinoic acid receptor RXR-alpha (Homo sapiens) (P19793 whole entry, looked up): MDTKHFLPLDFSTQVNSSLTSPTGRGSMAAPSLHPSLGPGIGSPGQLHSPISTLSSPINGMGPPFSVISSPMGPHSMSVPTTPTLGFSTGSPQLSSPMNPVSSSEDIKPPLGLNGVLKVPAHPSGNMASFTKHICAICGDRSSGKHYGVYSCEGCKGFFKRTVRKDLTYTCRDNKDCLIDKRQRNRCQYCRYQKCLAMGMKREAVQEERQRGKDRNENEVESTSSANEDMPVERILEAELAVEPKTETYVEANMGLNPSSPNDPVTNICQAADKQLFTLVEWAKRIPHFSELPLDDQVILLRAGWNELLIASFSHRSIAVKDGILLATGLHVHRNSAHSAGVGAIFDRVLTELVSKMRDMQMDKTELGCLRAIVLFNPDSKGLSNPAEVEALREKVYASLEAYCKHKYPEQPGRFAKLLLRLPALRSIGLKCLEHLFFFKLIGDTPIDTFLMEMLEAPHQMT
# Procedure, shortened: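 Compounds in DMSO were added to RXR-alpha-UAS-bla HEK 293T cells kept in 2% charcoal-stripped serum, and incubated 16 hr at 37 C with 5% CO2. Reporter signal came from a 2 hr B/G FRET substrate step.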
# [14] = molecular target: Bile acid receptor (Homo sapiens) (UniProt Q96RI1); experiment: qHTS assay to identify small molecule agonists of the farnesoid-X-receptor (FXR) signaling pathway (AID 743220; active = well fitted activation curve with a large enough effect in the signal ratio in the repeat runs, not every such curve was filed as active; the % refers to the signal ratio)
# Sequence of Bile acid receptor (Homo sapiens) (Q96RI1 whole entry, looked up): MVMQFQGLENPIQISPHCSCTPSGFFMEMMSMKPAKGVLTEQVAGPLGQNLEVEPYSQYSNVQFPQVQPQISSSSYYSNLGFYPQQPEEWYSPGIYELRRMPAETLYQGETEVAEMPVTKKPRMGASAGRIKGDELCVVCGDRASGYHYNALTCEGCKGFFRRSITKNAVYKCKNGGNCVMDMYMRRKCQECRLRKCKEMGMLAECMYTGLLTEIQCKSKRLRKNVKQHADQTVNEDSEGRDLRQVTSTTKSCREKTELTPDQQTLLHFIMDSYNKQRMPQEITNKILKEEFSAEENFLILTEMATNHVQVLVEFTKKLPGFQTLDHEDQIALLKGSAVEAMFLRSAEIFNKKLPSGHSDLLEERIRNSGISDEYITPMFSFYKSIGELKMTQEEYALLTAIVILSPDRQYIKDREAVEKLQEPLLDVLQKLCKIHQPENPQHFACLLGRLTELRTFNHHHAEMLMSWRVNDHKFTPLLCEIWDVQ
# Procedure, shortened: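 FXR-UAS-bla HEK 293T cells carrying a UAS-driven beta-lactamase reporter were plated for 5 h at 37C/5% CO2, then exposed to DMSO-dissolved Tox21 10K compounds for 16 h at 37C. A LiveBLAzer B/G FRET substrate was loaded for 2 h at room temperature before fluorescence reading.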
# [15] = qHTS assay to identify small molecule antagonists of the vitamin D receptor (VDR) signaling pathway - cell viability counter screen (AID 743225); also: nearly all actives have a fitted effect of over 50% in size; also: potency is read from the fitted curve at half-maximal effect
# Procedure, shortened: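 Same-well multiplex: following 16 h treatment of HEK 293T cells carrying a UAS-driven beta-lactamase reporter with compound and agonist (3 nM final), and a 2 h FRET substrate step, CellTiter-Glo was added and luminescence read after 30 min.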
# [16] = molecular target: Vitamin D3 receptor (Homo sapiens) (UniProt P11473); experiment: qHTS assay to identify small molecule antagonists of the vitamin D receptor (VDR) signaling pathway (AID 743223; active = well fitted inhibition curve with a large enough effect in the signal ratio in the repeat runs, not every such curve was filed as active; the % refers to the signal ratio; also: potency is read from the fitted curve at half-maximal effect)
# Procedure, shortened: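 Quantitative HTS in VDR-bla reporter cells stimulated with 1alpha,25-dihydroxyvitamin D3, 3 nM final. Compound exposure 16 h, 37C, 5% CO2. Read-out: beta-lactamase FRET substrate fluorescence, 2 h RT.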
# [17] = molecular target: Peroxisome proliferator-activated receptor delta (Homo sapiens) (UniProt Q03181); experiment: qHTS assay to identify small molecule antagonists of the peroxisome proliferator-activated receptor delta (PPARd) signaling pathway (AID 743215; active = well fitted inhibition curve with a large enough effect in the signal ratio in the repeat runs, not every such curve was filed as active; the % refers to the signal ratio;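 also: cells stimulated with agonist L165041 at 300 nM final during compound exposure; series mostly up to about 62 µM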)
# Sequence of Peroxisome proliferator-activated receptor delta (Homo sapiens) (Q03181 whole entry, looked up): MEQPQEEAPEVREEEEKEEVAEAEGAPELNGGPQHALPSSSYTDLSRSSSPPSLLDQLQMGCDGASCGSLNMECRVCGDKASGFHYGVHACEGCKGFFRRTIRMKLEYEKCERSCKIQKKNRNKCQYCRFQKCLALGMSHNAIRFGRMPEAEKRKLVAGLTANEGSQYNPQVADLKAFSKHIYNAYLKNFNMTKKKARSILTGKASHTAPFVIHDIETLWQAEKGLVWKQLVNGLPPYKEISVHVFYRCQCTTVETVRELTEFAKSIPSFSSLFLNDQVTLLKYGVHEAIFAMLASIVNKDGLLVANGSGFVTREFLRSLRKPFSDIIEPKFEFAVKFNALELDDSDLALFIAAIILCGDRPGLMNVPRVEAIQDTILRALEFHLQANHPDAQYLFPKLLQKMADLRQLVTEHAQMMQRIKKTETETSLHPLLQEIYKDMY
# Procedure, shortened: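 Fluorescence from cleaved LiveBLAzer B/G FRET substrate (2 h, room temperature) reports PPARd-driven beta-lactamase in HEK293H UAS-bla cells. Cells had been treated 17 h at 37 C with compound plus 300 nM final L165041.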
SMILES,Potency [1],Potency [2],Potency [3],Potency [4],outcome [5],Potency [6],Potency [7],Potency [8],Potency [9],Potency [10],Potency [11],outcome [12],Potency [13],Potency [14],Potency [15],Potency [16],Potency [17]
Cc1ccc(N=CN(C)C=Nc2ccc(C)cc2C)c(C)c1,49.2 µM (active) and 48.9 µM (active) and inactive,24.5 µM (active),inactive,inactive,inactive,39.1 µM (active) and 38.9 µM (active),54.9 µM (active) and inactive,inactive,inactive,48.8 µM (active) and 54.4 µM (active) and inactive,54.9 µM (active) and inactive,inactive,inactive,,,,
CC(C)Nc1ccc(Nc2ccccc2)cc1,,43.6 µM (active),inactive,inactive,,43.5 µM (active) and 43.6 µM (active),inactive,inactive,,38.4 µM (active) and 54.5 µM (active),43.5 µM (active) and 54.9 µM (active),,,inactive,43.6 µM (active),,
CCOP(=O)(O)OCC (tested in a mixture with another compound),inactive and 21.7 µM (active),inactive and 19.3 µM (active),inactive and 43.3 µM (active),inactive and 48.6 µM (active),,inactive and 17.2 µM (active),inactive and 54.5 µM (active),inactive,inactive and 54 µM (active),,inactive and 48.6 µM (active),inactive,inactive,,,,
CC(C)(c1ccccc1)c1ccc(O)c(C(C)(C)c2ccccc2)c1,21.7 µM (active) and 19.5 µM (active),34.3 µM (active) and 43.6 µM (active),54.9 µM (active),,,19.3 µM (active) and 15.5 µM (active),21.7 µM (active) and 21.9 µM (active),,48.1 µM (active) and 30.6 µM (active),,12.2 µM (active) and 21.9 µM (active),,,,30.6 µM (active) and 17.4 µM (active),43.6 µM (active),
OC(c1ccc(Cl)cc1)(c1cncnc1)c1ccccc1Cl (centres undefined),inactive,inactive,inactive,inactive,inactive,inactive,inactive,inactive,15.6 µM (active) and inactive,,inactive,inactive,,,inactive,inactive,inactive
CC(C)(C#N)N=NC(C)(C)C#N,inactive,inactive,inactive,,inactive,inactive,inactive,inactive,inactive,,inactive,inactive,inactive,,,inactive,inactive
CCCCCCCCCc1ccc(O)cc1,inactive,inactive,inactive,,inactive,,inactive,inactive,61.8 µM (active) and inactive,,,,,,,inactive,inactive
CCCCCCCC[N+](C)(CCCCCCCC)CCCCCCCC,4.36 µM (active) and 2.46 µM (active) and 5.49 µM (active),3.88 µM (active) and 2.46 µM (active) and 5.49 µM (active),7.75 µM (active) and 2.19 µM (active) and 7.76 µM (active),13.8 µM (active) and 7.77 µM (active) and 21.9 µM (active),,6.15 µM (active) and 3.09 µM (active) and 5.49 µM (active),17.3 µM (active) and 24.5 µM (active),inactive,24.3 µM (active) and 21.7 µM (active) and 10.9 µM (active),,17.3 µM (active) and 13.8 µM (active) and 19.5 µM (active),,,,5.48 µM (active) and 6.93 µM (active) and 6.16 µM (active),,
